Source: PubChem BioAssay (National Center for Advancing Translational Sciences (NCATS))
Shown are actives, neighbours in structure and some others; about 2.4% of the full set was active somewhere.
D2 PAM-1 – human D2 receptor positive allosteric modulation; P14416; DiscoveRx D2 beta-arrestin cells, luminescence, 90 min; 100% = 57 uM dopamine signal; potentiation, % (test concentration not listed); 0.23% of 360,000 active; AID 624464; in the data active = potentiation above about 50%; inconclusive = mostly about 30% to 49%
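PathHunter beta-arrestin assay in DiscoveRx D2 cells. Compounds were added with an EC20 of dopamine (50 nM final) for 90 min at 37 deg C. Luminescence was read 1 h after detection reagent, with 57 uM dopamine as the EC100 control.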
D2 ag-1 – agonists of human D2 dopamine receptor; HEK293 T-REx D2 cells, calcium flux agonist mode; activation, % at 2 µM; AID 485358; 0.53% of 340,000 active;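 active = activation over 3 SD above normal in the single-dose calcium agonist read, cut at about 30% in these data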
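Calcium-flux readout, 1 cycle/sec over 180 s following compound pin transfer, in inducible HEK293 Trex D2 cells (force-coupled); dopamine controls included. Positive calcium responses during this window marked compounds as potential agonists.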
D2 antag – antagonizes the human D2 dopamine receptor | P14416 | HEK293 TREx D2 cells, calcium flux, dopamine EC80 | inhibition, % at 10 µM | AID 485344 | 2% of 340,000 active; in the data active = inhibition above about 30%; inactive = below that, where a call was filed
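Compounds are added to dye-loaded, induced HEK293 T-REx cells coupled to calcium release via D2; after a 3 min kinetic read an EC80 dopamine stimulus is given and fluorescence is recorded for 3 more min.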
D2 ag-2 – activates the human D2 dopamine receptor | DiscoveRx PathHunter D2 beta-arrestin, luminescence, 90 min; 100% = 57 uM dopamine signal | 0.084% of 360,000 active | P14416 | activation, % (no concentration beside the values); in the data active = activation above about 40%; inconclusive = between about 15% and that limit
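DiscoveRx PathHunter D2 beta-arrestin cells (2,100/well) attached overnight, then compound-stimulated 90 min at 37 C in HBSS/10 mM HEPES/0.1% Tween-20 buffer; beta-galactosidase complementation read by luminescence after 1 h at ambient temperature. Dopamine 57 uM final (EC100) as control.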
D2 PAM-2 – positive allosteric modulators of human D2 dopamine receptor; P14416; HEK293 T-REx D2, calcium flux, EC20 dopamine potentiation; potentiation, % at 10 µM; 0.34% of 340,000 active;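 active = potentiation over 3 SD above the plate norm, cut at about 30% in these data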
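Potentiation of an EC20 dopamine calcium response measured kinetically over 180 s, after a preceding 180 s compound-only read flagging agonists. Cells: inducible Hek293 Trex D2 line, 4000/well, cultured overnight at 30 C before dye loading.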
D3 ag – D3 receptor agonism confirmed, beta-arrestin readout | shares compounds with D2 ag-1 | DiscoveRx D3 beta-arrestin cells, luminescence, 90 min | Potency, µM (doses to about 76.9 µM), usual class: activators | 4% of 2,300 active; also: nearly all actives have a fitted effect of over 70% in size
Target sequence (P35462 whole entry, looked up): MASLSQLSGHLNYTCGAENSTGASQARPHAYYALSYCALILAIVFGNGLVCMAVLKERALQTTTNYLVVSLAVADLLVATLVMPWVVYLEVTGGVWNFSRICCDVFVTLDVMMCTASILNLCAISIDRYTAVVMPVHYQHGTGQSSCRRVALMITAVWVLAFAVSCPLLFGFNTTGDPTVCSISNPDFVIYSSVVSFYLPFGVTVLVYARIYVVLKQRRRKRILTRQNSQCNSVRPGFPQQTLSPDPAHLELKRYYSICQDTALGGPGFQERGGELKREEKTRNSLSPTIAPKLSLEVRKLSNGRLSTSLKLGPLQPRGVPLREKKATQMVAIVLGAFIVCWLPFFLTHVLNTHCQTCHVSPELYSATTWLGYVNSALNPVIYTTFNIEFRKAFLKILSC
D2 ag-3 – D2 receptor agonism, beta-arrestin counterscreen; DiscoveRx PathHunter D2 beta-arrestin, luminescence, 90 min; response scale: percent relative to full dopamine signal; 5.9% of 2,300 active; Potency, µM (titrated, usually from 76.9 µM), usual class: activators; shares compounds with D2 ag-1; also: nearly all actives have a fitted effect of over 70% in size
Large screens that a line does not name were inactive (follow-up assays come after a bar, where shown). Unless noted, calls follow the shape of the dose curve; as a rule, active = well fitted activation curve with a large enough effect; inconclusive = small, poorly fitted or top-dose-only effect; inactive = flat fitted curve, though single readings scatter.

COc1ccc(C(=O)N(Cc2sccc2C)C2CCS(=O)(=O)C2)cc1Cl (configuration not stated)	none (no result: D2 PAM-1, D2 antag, D2 ag-2)
CN1C(=O)Cc2cc(S(=O)(=O)NCc3ccccc3Cl)ccc21	none (no result: D2 PAM-1, D2 ag-1, D2 antag, D2 ag-2)
O=C(/C=C/c1cccc(C(F)(F)F)c1)NNC(=O)c1ccncc1	none | D3 ag inactive | D2 ag-3 inactive
Cc1cccc(C(=O)NNC(=O)c2ccc(NS(=O)(=O)c3cccs3)cc2)c1C	none | D3 ag inactive | D2 ag-3 inactive
Cc1ccc(CSC2=Nc3ccccc3C3=NC(CCC(=O)NCc4cccs4)C(=O)N23)c(C)c1 (configuration not stated)	none (no result: D2 PAM-1, D2 antag, D2 ag-2)
COc1ccc(-c2noc(CSc3nnc(-c4ccncc4)n3-c3ccc(C)c(C)c3)n2)cc1	none (no result: D2 PAM-1, D2 antag, D2 ag-2)
CCOc1ccc(N(CC)S(=O)(=O)N2CCCC(C(=O)NCCc3ccccc3OC)C2)cc1 (configuration not stated)	none (no result: D2 PAM-1, D2 antag, D2 ag-2)
COc1ccc(OC)c(CN2CCN(C(=O)c3cccs3)CC2)c1	D2 PAM-1 inconclusive, D2 ag-1 82, D2 antag 71, D2 ag-2 49 | D3 ag inactive | D2 ag-3 inconclusive
CC(C)C(C(=O)Nc1ccc2c(c1)OCCO2)N1C(=O)c2ccccc2C1=O (configuration not stated)	none
Cc1ccc(C)c(N2CCN(C(=O)c3cc4c(=O)n(Cc5ccccc5)ccc4nc3C)CC2)c1	none (no result: D2 PAM-1, D2 antag, D2 ag-2)
CCOCCCn1c(=S)[nH]c2cc(C(=O)NCCN(CC)CC)ccc2c1=O	none (no result: D2 ag-1, D2 antag) | D3 ag inactive | D2 ag-3 inactive
COc1cc(OC)c(NS(=O)(=O)c2c(C)nc3sc(C)cn3c2=O)cc1Cl	none (no result: D2 PAM-1, D2 antag, D2 ag-2)
COc1cccc(N2CCN(Cc3nc(N)nc(N4CCCc5ccccc54)n3)CC2)c1	D2 ag-1 56, D2 antag 59, D2 ag-2 inconclusive | D3 ag inactive | D2 ag-3 inconclusive
O=C(c1ccc2c3c(cccc13)CC2)C1CCCN(C(=O)c2ccc[n+]([O-])c2)C1 (configuration not stated)	none | D3 ag inactive | D2 ag-3 inactive
O=C(c1cc(-c2ccc(F)cc2)on1)N1CCCC1	none | D3 ag inactive | D2 ag-3 inactive
COCc1c(C(=O)N2CCN(Cc3ccc(C#N)cc3)CC2)oc2ccccc12	none
Cc1cc(C)cc(NC(=O)Cn2cc(S(=O)(=O)NC(C)(C)C)c(S(=O)(=O)NC(C)(C)C)c2)c1	none (no result: D2 PAM-1, D2 ag-1, D2 antag, D2 ag-2)
CCOC(=O)c1c(C)[nH]c(C(=O)COC(=O)C2CC2)c1C	none
O=[N+]([O-])c1cccc(CN2CCN(c3ncccn3)CC2)c1	D2 ag-1 75, D2 ag-2 inconclusive | D3 ag inactive | D2 ag-3 inconclusive
CCC1CCCCN1S(=O)(=O)c1cc2c(cc1C)NC(=O)CO2 (configuration not stated)	none (no result: D2 PAM-1, D2 antag, D2 ag-2)
O=C1C=C(/C=C/c2ccccc2)C[C@@H](c2ccc(F)cc2)C1	none | D3 ag inactive | D2 ag-3 inactive
CCN1CCN(c2ncnc3scc(-c4ccc(OC)cc4)c23)CC1	D2 ag-1 41, D2 ag-2 78 | D3 ag inactive | D2 ag-3 40µM
CCCSCCCNC(=O)c1ccccc1NC(=O)C1=CSCCO1	none | D3 ag inactive | D2 ag-3 inactive
CCCCN(CC)CCCNC(=S)Nc1ccc2nc3n(c(=O)c2c1)CCCCC3	D2 ag-1 85.8, D2 antag 59.7 | D3 ag inactive | D2 ag-3 inactive
CCCC(=O)Nc1ccc(OCC(=O)OC)cc1	none
Cn1c(C(=O)NCCCN2CCN(c3ccccc3F)CC2)cc2c(=O)[nH]c3ccccc3c21	D2 ag-1 71, D2 antag 105, D2 ag-2 inconclusive | D3 ag inactive | D2 ag-3 inactive
O=c1c(CN2CCN(c3ccccn3)CC2)coc2ccccc12	D2 ag-1 88, D2 antag 79, D2 ag-2 inconclusive | D3 ag inactive | D2 ag-3 inconclusive
CC1CC1C(=O)Nc1ccc(S(=O)(=O)N2CCCCC2)cc1 (configuration not stated)	none (no result: D2 ag-1, D2 antag, D2 PAM-2) | D3 ag inactive | D2 ag-3 inactive
CC(C)N(Cc1ccccc1)C(=O)CN1C(=O)c2ccccc2C1=O	none
Oc1ccc(CCNc2c3ccccc3nc3ccccc23)cc1O	D2 ag-1 90.9, D2 antag 91.2, D2 ag-2 130.1 | D3 ag 11.2µM | D2 ag-3 5.01µM
CC(=O)c1ccc(OCC(O)CN2CCc3ccccc3C2)cc1 (configuration not stated)	D2 ag-1 43 | D3 ag inactive | D2 ag-3 inactive
CCN(C(=O)c1ccc2c(c1)N(Cc1cccc(Cl)c1)C(=O)c1ccccc1S2=O)c1ccccc1 (configuration not stated)	none (no result: D2 PAM-1, D2 antag, D2 ag-2)
O=C(NCC(c1ccco1)S(=O)(=O)c1cccs1)c1ccccc1 (configuration not stated)	none (no result: D2 PAM-1, D2 antag, D2 ag-2)
COc1cc(CNc2ccc3[nH]c(=O)[nH]c3c2)cc(Br)c1OCC(=O)NC(C)(C)C	none
CN(C)CCCNC(=S)/N=c1\sccn1Cc1ccccc1Cl	D2 antag 90
Cc1ccc(-n2nc(C(=O)N3CCN(c4ccccc4)CC3)c(=O)n(C)c2=O)cc1	none (no result: D2 PAM-1, D2 antag, D2 ag-2)
O=[N+]([O-])c1ccc(/C=C/C2=NN(c3ccccc3)C(c3ccco3)C2)cc1 (configuration not stated)	D2 ag-1 51 | D3 ag inactive | D2 ag-3 inactive
Cc1c(C(=O)NCCN2C(=O)S/C(=C\c3cccnc3)C2=O)cccc1[N+](=O)[O-]	none
Cn1c(=NC(=O)COc2ccccc2)sc2cccc(F)c21	none | D3 ag inactive | D2 ag-3 inactive
CSCCC(=O)N1CC[C@@H](N2CCN(c3ccccc3F)CC2)[C@H](O)C1	D2 antag 45 | D3 ag inactive | D2 ag-3 inconclusive
COc1ccccc1NC(=O)CN1CCN(CC(=O)Nc2ccc(F)cc2)CC1	none
CCOC(=O)N1CCC(NC(=O)c2ccccc2C(=O)O)CC1	none
O=c1[nH]nc(C(F)(F)F)c2nnn(Cc3ccccc3Cl)c12	none
CC1CCCC(NC(=O)C2COc3ccccc3O2)C1C (configuration not stated)	none | D3 ag inactive | D2 ag-3 inactive
COc1ccccc1N1CCN(C(=O)c2ccco2)CC1	none (no result: D2 ag-1, D2 antag, D2 PAM-2)
CCC(C)NCCCCOc1ccc(Cl)cc1C (configuration not stated)	none (no result: D2 ag-1, D2 antag, D2 PAM-2)
O=C1N=C(N2CCOCC2)S/C1=C/c1ccc(-c2ccc(F)cc2)o1	D2 ag-1 55.2, D2 ag-2 inconclusive | D3 ag inactive | D2 ag-3 inconclusive
Cc1cc(=O)oc2cc(OCC(=O)NC3CCCC3)ccc12	D2 PAM-2 30.6
Cc1cc(Br)ccc1NC(=O)CN(C)C(=O)c1ccc(-n2cncn2)c([N+](=O)[O-])c1	none | D3 ag inactive | D2 ag-3 inactive
O=C(NC(Nc1nc2ccc([N+](=O)[O-])cc2s1)(C(F)(F)F)C(F)(F)F)c1cccnc1	none | D3 ag inactive | D2 ag-3 inactive
